Here are results for 7 compounds from PubChem BioAssay (NCI).

Among the test systems are NCI-H23 lung; NCI-H226 lung; NCI-H322M lung; HOP-62 NSCLC; NCI-H460 lung; HOP-92 NSCLC; NCI-H522 lung; A549/ATCC NSCLC; 786-0 renal; COLO 205 colon; DU-145 prostate; K-562 leukemia; MALME-3M melanoma; MDA-MB-231 breast; RXF 393 renal; SF-268 CNS; SF-295 CNS; SF-539 CNS; UACC-257 melanoma; M14 melanoma.
What all share (test): NCI-60 one-dose screen, 48 h (100 = growth as untreated, 0 = no growth, -100 = all killed)
What all share (conditions): 10 µM unless noted

The panel holds about 83,000 compounds, 20% with a hit somewhere; the sample as a whole holds those more often.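 Compound tested at a single concentration for 48 hours in 96-well plates; a percent growth value below 10 was scored as active.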 Unmarked numbers belong to inactive results. Calls of active or inactive are those of the source.

For the compound `O=[N+]([O-])c1ccc(NC(c2ccccc2)c2ccc3cccnc3c2O)cc1` (stereo not given), the growth with NCI-H23 lung is 32%; in the assay with NCI-H226 lung, 16.6%; in the assay with NCI-H322M lung, 29.8%; in the assay on HOP-62 NSCLC, 26.5%; in the assay with NCI-H460 lung, -16% (active); in the assay with HOP-92 NSCLC, 62.5%. The growth was 17.9% in the assay with NCI-H522 lung; 13.8% in the assay on A549/ATCC NSCLC; 18.3% in the assay on 786-0 renal; 30.3% in the assay on COLO 205 colon; 22.5% in the assay with DU-145 prostate; 13% in the assay on K-562 leukemia. Moreover, the growth was 17.2% with MALME-3M melanoma; 44.1% in the assay with MDA-MB-231 breast; 43.9% in the assay on RXF 393 renal; 12.9% with SF-268 CNS; 14.5% in the assay with SF-295 CNS; 14% in the assay with SF-539 CNS. Also, the growth in the assay with UACC-257 melanoma was -4.88% (active); in the assay with M14 melanoma, 8.95% (active).

For `Oc1ccc(O)c(-c2ccccc2)c1`, the growth was 63.1% in the assay with NCI-H23 lung; 54.9% in the assay on NCI-H226 lung; 42.9% in the assay on NCI-H322M lung; 46.6% in the assay on HOP-62 NSCLC; 19.7% in the assay with NCI-H460 lung; 85.8% with HOP-92 NSCLC. Further, the growth in the assay on NCI-H522 lung was -68.3% (active); in the assay with A549/ATCC NSCLC, 66.1%; with 786-0 renal it was 65.6%; in the assay on COLO 205 colon, 85.9%; in the assay on DU-145 prostate it was 77.6%; in the assay with K-562 leukemia it was 30.4%. Besides, the growth in the assay on MALME-3M melanoma is 84.6%; with MDA-MB-231 breast, 66%; in the assay with RXF 393 renal, 73.8%; in the assay with SF-268 CNS it was 53.7%; with SF-295 CNS, 17.7%; with SF-539 CNS it was 46.3%. Moreover, the figures for the growth in the assay with UACC-257 melanoma and in the assay with M14 melanoma were 88.4% and 65.9%, respectively.

Regarding `CCCCC/C(C)=N\NC(N)=S`, the growth in the assay with NCI-H23 lung is 89.5%; with NCI-H226 lung it was 86%; in the assay on NCI-H322M lung, 90.4%; in the assay with HOP-62 NSCLC it was 89.8%; in the assay with NCI-H460 lung, 94.8%; in the assay with HOP-92 NSCLC it was 93.2%. Also, the growth was 89.3% in the assay on NCI-H522 lung; 78.4% with A549/ATCC NSCLC; 101% in the assay with 786-0 renal; 92.8% in the assay on COLO 205 colon; 85.2% in the assay with DU-145 prostate; 58.7% with K-562 leukemia. The growth in the assay on MALME-3M melanoma is 83.7%; with MDA-MB-231 breast it was 85.9%; in the assay on RXF 393 renal, 85.7%; with SF-268 CNS it was 88.2%; with SF-295 CNS it was 83.4%; in the assay on SF-539 CNS, 103%. Moreover, the figures for the growth in the assay on UACC-257 melanoma and in the assay with M14 melanoma were 60% and 74.5%, respectively.

Consider `CC(=O)c1cccc(OC(=O)c2ccccc2)c1`, for which the growth was 101% in the assay with NCI-H23 lung; 101% with NCI-H226 lung; 136% in the assay on NCI-H322M lung; 104% in the assay on HOP-62 NSCLC; 107% in the assay with NCI-H460 lung; 82.9% in the assay with HOP-92 NSCLC. Besides, the growth was 84.7% with NCI-H522 lung; 99% in the assay on A549/ATCC NSCLC; 102% in the assay on 786-0 renal; 107% in the assay on COLO 205 colon; 114% with DU-145 prostate; 92% in the assay on K-562 leukemia. Further, the growth in the assay with MALME-3M melanoma is 110%; in the assay on MDA-MB-231 breast, 102%; in the assay with RXF 393 renal it was 117%; in the assay on SF-268 CNS, 106%; in the assay with SF-295 CNS it was 124%; in the assay with SF-539 CNS, 109%. The growth is 101% in the assay with UACC-257 melanoma and 93.1% in the assay on M14 melanoma.

As to `NC(=O)Cc1nc(O)cc(=O)[nH]1`, the growth in the assay with NCI-H23 lung is 107%; in the assay on NCI-H226 lung, 99.1%; with NCI-H322M lung, 103%; in the assay on HOP-62 NSCLC, 81.6%; with NCI-H460 lung, 105%; in the assay on HOP-92 NSCLC it was 91.7%. Also, the growth in the assay with NCI-H522 lung is 77%; in the assay with A549/ATCC NSCLC it was 89.8%; in the assay on 786-0 renal, 98.4%; in the assay with COLO 205 colon it was 108%; in the assay with DU-145 prostate, 115%; in the assay with K-562 leukemia it was 102%. The growth is 103% in the assay on MALME-3M melanoma; 96.5% with MDA-MB-231 breast; 107% in the assay with RXF 393 renal; 102% in the assay with SF-268 CNS; 96.5% in the assay with SF-295 CNS; 101% in the assay on SF-539 CNS. For the same compound, the growth is 86.4% in the assay on UACC-257 melanoma and 101% in the assay on M14 melanoma.

Take `COc1ccc(CCO)cc1`: the growth in the assay on NCI-H23 lung was 110%; in the assay with NCI-H226 lung it was 92.8%; in the assay with NCI-H322M lung, 99%; with HOP-62 NSCLC, 96.2%; with NCI-H460 lung it was 108%; in the assay with HOP-92 NSCLC it was 86.4%. In addition, the growth is 88.6% with NCI-H522 lung; 92.9% in the assay on A549/ATCC NSCLC; 99.3% in the assay on 786-0 renal; 96.3% in the assay with COLO 205 colon; 110% in the assay on DU-145 prostate; 82.9% in the assay with K-562 leukemia. Also, the growth with MALME-3M melanoma is 92.1%; with MDA-MB-231 breast, 102%; in the assay on RXF 393 renal, 105%; in the assay with SF-268 CNS it was 105%; in the assay with SF-295 CNS it was 103%; in the assay with SF-539 CNS it was 101%. Also, the figures for the growth in the assay with UACC-257 melanoma and in the assay on M14 melanoma were 96.4% and 103%, respectively.

Consider `CCCCCCCCCCCCCCCCC(=O)O`, for which the growth with NCI-H23 lung is 97.6%; with NCI-H226 lung, 101%; with NCI-H322M lung, 98%; in the assay on HOP-62 NSCLC, 104%; with NCI-H460 lung, 108%; in the assay on HOP-92 NSCLC, 110%. Besides, the growth is 102% in the assay with NCI-H522 lung; 104% with A549/ATCC NSCLC; 97.7% in the assay on 786-0 renal; 114% in the assay with COLO 205 colon; 107% in the assay with DU-145 prostate; 89.5% in the assay on K-562 leukemia. The growth was 98.3% in the assay on MALME-3M melanoma; 105% in the assay with MDA-MB-231 breast; 99.5% with RXF 393 renal; 102% in the assay on SF-268 CNS; 104% in the assay with SF-295 CNS; 106% in the assay with SF-539 CNS. The growth with UACC-257 melanoma is 101%; with M14 melanoma it was 104%.
